Results published in PubChem BioAssay AID504660 (National Center for Advancing Translational Sciences (NCATS), 2011).
Screen size: about 360,000 compounds; about 3,700 (1%) were called active. What follows is part of a selection rich in actives, with near analogues and random picks from the rest. A number with no mark means an inactive call. No stated cut-off is given here; in the data, active means activation above about 30%; inactive means the rest.

target: D(1A) dopamine receptor (Homo sapiens) (UniProt P21728); experiment: Allosteric Agonists of the Human D1 Dopamine Receptor: qHTS; settings: HEK293 T-REx D1 cells, calcium flux, agonist mode; at 2 µM; hits give high values; further: 0% is about no effect
Sequence (P21728 whole entry, looked up): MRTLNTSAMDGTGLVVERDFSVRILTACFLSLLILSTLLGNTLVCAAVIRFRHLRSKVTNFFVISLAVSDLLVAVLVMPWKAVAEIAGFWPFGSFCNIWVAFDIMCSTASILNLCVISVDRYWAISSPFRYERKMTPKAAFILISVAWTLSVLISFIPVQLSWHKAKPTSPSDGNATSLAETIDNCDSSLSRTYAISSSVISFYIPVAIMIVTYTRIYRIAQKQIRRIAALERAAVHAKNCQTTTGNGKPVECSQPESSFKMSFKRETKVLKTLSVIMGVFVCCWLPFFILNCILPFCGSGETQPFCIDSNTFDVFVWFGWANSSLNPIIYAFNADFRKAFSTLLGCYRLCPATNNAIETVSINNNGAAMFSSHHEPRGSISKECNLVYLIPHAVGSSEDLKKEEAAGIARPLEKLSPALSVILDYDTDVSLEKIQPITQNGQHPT
Outline: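 Agonism was scored from calcium flux recorded over 180 s (1 read/s) after pintool compound addition, following a 10-cycle baseline. Cells were inducible force-coupled HEK293 TREx D1, plated overnight at 30 C and loaded with no-wash calcium dye.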

Compound	activation
CSc1ccc(C2C(C(=O)Nc3ccccc3)=C(C)Nc3nc4ccccc4n32)cc1 (stereo not given)	-0.673%
O=S(=O)(NCC(c1ccco1)N1CCOCC1)c1cc(F)ccc1F (stereo not given)	-2.87%
CCCCN(CC)C(=O)c1ccc2c(c1)OCO2	4.54%
Cc1ccc(Cn2ncc3c4sc(C)cc4n(C)c3c2=O)c(C)c1	3.45%
CC(=O)c1c(Nc2ccccc2)sc(C(=O)c2ccccc2)c1C	5.07%
Cc1ccccc1NC(=O)CSC1=NCCN1	1.9%
Cn1nnnc1Sc1ncnc2scc(-c3ccccc3[N+](=O)[O-])c12	1.58%
Cc1cccc(C(=O)Nc2ccc(-c3nc4ccccc4s3)c(C)c2)c1	6.34%
OC(CNCC1CCCO1)Cn1c2ccc(Br)cc2c2cc(Br)ccc21 (stereo not given)	38.5% (active)
Cc1cccc(NC(=O)N2CCCCCC2)c1C	0.571%
COc1cccc(NS(=O)(=O)c2ccc3[nH]cc(C(=O)NCCCOC(C)C)c(=O)c3c2)c1	122% (active)
Cc1oc(-c2ccccc2F)nc1CN1CCC(C(=O)NCCc2ccc(Cl)cc2)CC1	34.8% (active)
O=C(N1CCOCC1)N1CCOCC1	2.44%
O=C(NCc1ccc2c(c1)CCN2C(=O)c1ccccc1)c1ccccc1	2.65%
CC1=C(c2ccc(Cl)cc2)S(=O)(=O)N=C1N1CCN(c2cc(C)ccc2C)CC1	7.7%
COc1ccc(C2(C)NC(=O)N(CC(=O)c3ccc4c(c3)OCO4)C2=O)cc1 (stereo not given)	38.5% (active)
CCOC(=O)c1ccc(NC(=O)CCS(=O)(=O)c2ccc(C)cc2)cc1	1.55%
COc1ccc(-c2c3c(=O)n(C)c(=O)n(C)c3c3c(C)nc4ccccc4n23)cc1	-0.834%
CC1CCCN(c2cc3c(cc2F)c(=O)c(S(=O)(=O)c2cccc(Cl)c2)cn3Cc2ccccc2)C1 (stereo not given)	-0.839%
COCCCNC(=O)c1ccc(NC(=O)c2nsc3ccccc23)cc1	-0.261%
Cc1ccc(Cl)cc1N1CCN(C(=O)c2cnc3c(-c4ccc(F)cc4)c(C)nn3c2C)CC1	1.96%
CN(C(=O)CSc1nnnn1-c1ccccc1)C1CCCCC1	0.493%
Cc1csc2nc(COC(=O)c3ccccc3NC(=O)c3ccccc3Cl)cc(=O)n12	3.01%

Compound	activation
O=C(CCc1nc(CN2CCN(S(=O)(=O)c3ccc(Cl)cc3)CC2)no1)N1CCCCC1	12.7%
CSc1nc(-c2ccc(F)cc2)nc2c1Cc1c(CO)cnc(C)c1O2	1.34%
COc1c(C(=O)N2CCCC2)ccc2ccccc12	1.37%
CC(=O)c1cccc(NC(=O)CSc2nc3c(c(=O)[nH]2)CCC3)c1	1.96%
COC(=O)c1cc(S(=O)(=O)NCC2CCN(Cc3ccc(Cl)cc3)CC2)cn1C	35.7% (active)
Fc1ccc(-n2ncc3c(Nc4ccc(Oc5ccccc5)cc4)ncnc32)cc1	0.314%
COc1cc(/C=C2/SC(=S)N(Cc3ccccc3)C2=O)cc(OC)c1O	61.8% (active)
CCN(CC(=O)Nc1ccc2c(c1)OCO2)S(=O)(=O)c1ccccc1	2.93%
CC1CCN(S(=O)(=O)c2ccc3c(c2)N(CC(=O)NCc2ccccc2Cl)C(=O)CO3)CC1	-2.16%
Cc1ccccc1S(=O)(=O)N1[C@@H](c2cccc(Cl)c2)C(C(=O)O)=CC[C@H]1c1ccc(Cl)cc1	2.18%
Cc1nn(C)c(C)c1Sc1ccccc1N	37.1% (active)
CCc1ccc(CNC(=O)c2ccc(CS(=O)c3ccc(Br)cc3)o2)cc1 (stereo not given)	2.59%
COc1ccccc1N1CCN(Cc2ccc(OC)c3ccccc23)CC1	0.832%
COCCNc1nc(N)c([N+](=O)[O-])c(N2CCCCCC2)n1	2.99%
Cc1cccc(NC(=S)NCCc2ccc(F)cc2)c1C	0.43%
CC(NC(=O)COC(=O)c1ccc(Cl)cc1O)c1ccc(F)cc1 (stereo not given)	40% (active)
CCC(C(=O)Nc1cccc(Cl)c1C)n1nc(-c2ccc(C)cc2)ccc1=O (stereo not given)	1.44%
CCOc1ccc(CNC(=O)c2cc(=O)[nH]c3ccc(S(=O)(=O)N4CCCCC4)cc23)cc1	-3.81%
COc1cc(C(=O)NCC(c2ccc(Cl)cc2)N2CCOCC2)cc(OC)c1OC (stereo not given)	-0.448%
COc1cc(CNCc2cccs2)cc(Br)c1OC	2.66%
Oc1ccc(Cl)cc1C1C=C(c2ccc3c(c2)OCO3)NC(c2ccc(F)c(Br)c2)N1 (stereo not given)	16.4%
CCCS(=O)(=O)c1c(Nc2ccccc2C)sc(C(=O)c2ccccc2)c1N	32.6% (active)
